The values below come from PubChem BioAssay (NCI).

Compounds without any hit were thinned out: in the full panel of roughly 83,000, 20% have a hit.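 Results are percent growth after 48 hours of single-concentration exposure. 100 means growth as in untreated cells, lower positive values show inhibition; negative values down to -100 show cell death.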 Unmarked numbers belong to inactive results. Calls of active or inactive are those of the source. The calls were made as follows: active = growth percent below 10; inactive = the rest.

The test system of this assay is MDA-MB-468 breast. The assay can be described thus: NCI-60 one-dose screen, 48 h (100 = growth as untreated, 0 = no growth, -100 = all killed). The note with it: 10 µM unless noted.
On to `CCCCSCC(=O)c1ccccc1`, for which the growth was 113%. Under `CN(C)CCS(=O)(=O)Nc1cc(-c2ccc3ncnc(Nc4ccc(F)c(Cl)c4)c3c2)cnc1Cl` stands -53% (active); under `CCCCNC(=O)NS(=O)(=O)c1ccc(N2N=C(c3ccc(C)cc3C)CC2c2ccc(N(C)C)cc2)cc1` (centres undefined), 60%; under `NS(=O)(=O)c1cc(C2(O)NC(=O)c3ccccc32)ccc1Cl` (centres undefined), 102%.

As to `CC(C)(C)n1cc(-c2ccnc(NCCNS(=O)(=O)c3ccc(F)cc3)c2)c(-c2cccc(O)c2)n1`, the growth was 8.72% (active). Under `CCN1CCN(c2cc(C)nc(NCc3cc(Nc4ccnc5cc(Cl)ccc45)ccc3F)n2)CC1` stands 47.4%. The same measure for `COc1cc(C2CC(c3ccccc3)=NN2C=O)ccc1Oc1ccnc2cc(Cl)ccc12` (centres undefined): 16.5%; for `COc1ccc(OC)c(-c2c(C#N)c(-c3ccco3)nc3c2c(-c2ccccc2)nn3-c2ccccc2)c1`: 98.4%; for `CCN(CC)CCCNc1ccc(C)c2sc3ccccc3c(=O)c12`: -34.8% (active). Under `C=C1c2c(C)nn(-c3ccc(O)cc3)c2N(C)C23C[C@@H]1C1(C)c4c(C)nn(-c5ccc(O)cc5)c4N(C)C(C)(C[C@H]12)C3` (some centres undefined) stands -5.71% (active); under `COc1ccc(/C=N\N2CCOCC2)cc1OC1CCCC1`, 117%.

As to `O=[N+]([O-])c1ccc(Oc2cc(Cl)c(Cl)cc2Cl)c(C(F)(F)F)c1`, the growth was 100%. Under `N/C(=N\C(N)=N\c1nc2ccccc2s1)c1cccc(F)c1` stands 92.9% [5 µM]; under `NC(=O)c1cc(Br)cc(Br)c1NS(=O)(=O)c1ccccc1`, 106%.
